ALR H2O2 inh – inhibitors of human sulfhydryl oxidase ALR | P55789 | purified ALR, DTT oxidation, H2O2 HRP-luminol luminescence | inhibition, % (concentration not given with the values) | hit rate 3.8% among 290,000 | AID 485317;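 active = mean replicate inhibition above about 79%, with every replicate also reaching it, limit read from the data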
Target sequence (P55789 whole entry, looked up): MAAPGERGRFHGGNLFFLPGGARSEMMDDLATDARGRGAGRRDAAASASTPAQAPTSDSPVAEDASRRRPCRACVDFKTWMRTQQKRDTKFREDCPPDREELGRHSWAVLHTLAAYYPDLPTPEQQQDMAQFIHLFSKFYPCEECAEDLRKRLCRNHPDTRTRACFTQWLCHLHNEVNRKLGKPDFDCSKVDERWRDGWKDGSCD
SUMO Mot1 rescue – blocks SUMOylation pathway, rescuing yeast Mot1-301 growth. S. cerevisiae Mot1-301 growth rescue, ATP luminescence, 38.5C; percent above DMSO median, 100 means doubled. growth rescue, % at 18.8 µM. hit rate 1% among 320,000;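 active = every valid replicate shows activation above 250% relative to neutral control wells; inactive = the rest, any valid replicate at or below 250%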
HIF act – HIF pathway transcriptional activation; AID 1910; activation, % at 7.5 µM (by protocol); hit rate 0.32% among 300,000; U2OS HRE-luciferase reporter, luminescence; normalized: DMSO 0%, desferrioxamine 100%;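 active = mean activation of at least 10% of the iron chelator positive control signal, with at least half of replicates also reaching 10%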
AI-2 QS modul – modulators of Vibrio harveyi AI-2 quorum sensing system; Vibrio harveyi JMH597 AI-2 luminescence/OD600 ratio, 9 h; active compounds read low; strain lacks LuxN and CqsS sensors; 0 = neutral-control median; activity change, % at 7.5 µM; hit rate 0.4% among 300,000; in the data active = activity change below about -75%, passing the limit was not always enough;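 also: luminescence divided by OD600 gain over 9 h not by final OD600 alone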
Large screens that a line does not name were inactive. A selection: hits, their analogues and other compounds. The true share with any hit is near 4.8%.

COc1ccc(N2C(=O)CC(N(C)CCc3ccc(OC)c(OC)c3)C2=O)cc1 (stereo unspecified)	none
COc1ccc(OC)c(N)c1	none
COc1ccc(/C=N/NC(=O)c2cccnc2)cc1CSc1ccccn1	ALR H2O2 inh 99
CCCNC(=O)C1(CC2CC(c3ccccc3)=NO2)CCN(C(=O)c2ccccc2)CC1 (stereo unspecified)	none (no result: HIF act, AI-2 QS modul)
Cc1ccc(CN2C(=O)c3ccccc3NC2c2ccccn2)cc1 (stereo unspecified)	none
CC1(C)CC(=O)C2=C(C1)Nc1ccccc1NC2c1ccccn1 (stereo unspecified)	ALR H2O2 inh 83
COc1cc(/C=C2\C(=O)ON=C2c2ccccc2)cc(Cl)c1O	ALR H2O2 inh 99 (no result: SUMO Mot1 rescue)
Cn1c(=O)c2c(nc(N3CCCCCC3)n2CCSc2nc3ccccc3o2)n(C)c1=O	SUMO Mot1 rescue 423
Cc1nn(C)c(C(=O)Sc2cccc(Cl)c2)c1[N+](=O)[O-]	ALR H2O2 inh 98
Cc1noc2c1C(c1ccc(N(C)C)cc1)C1=C(CC(C)(C)CC1=O)N2 (stereo unspecified)	ALR H2O2 inh 98
COc1cc(-c2csc(CCn3nc(C)cc3C)n2)cc(OC)c1OC	ALR H2O2 inh 99
Cc1cccn2c(=O)c3cc(C(=O)NC4CCS(=O)(=O)C4)n(Cc4ccccc4)c3nc12 (stereo unspecified)	none
Cc1ccccc1C(=O)N1CCN=C1SCc1ccc([N+](=O)[O-])cc1	none (no result: ALR H2O2 inh)
COc1ccc(N/C=C(\C#N)S(=O)(=O)c2ccc(Cl)cc2)c(OC)c1	none
O=C(CSc1nnc(-c2cccnc2)o1)Nc1ccc(Cl)cc1	none
CCC(C)NC(=O)c1ccccc1NC(=O)c1ccc(CSc2ccc(C)cc2)cc1 (stereo unspecified)	ALR H2O2 inh 99.5
CC(C)(C)C(=O)/C=C/Nc1ccccc1O	ALR H2O2 inh 99
O=C(O)c1ccc(CSCc2ccco2)cc1	ALR H2O2 inh 97 (no result: SUMO Mot1 rescue)
CCCCn1c(SCc2nnc(-c3ccccc3)o2)nc2c1c(=O)n(C)c(=O)n2C	ALR H2O2 inh 78.1 (no result: AI-2 QS modul)
CC(C)(c1ccccc1)c1ccc(OCCCN2CCNCC2)cc1	none
CCCC(=O)N1CCc2cc(-c3nc(N)sc3C)ccc21	ALR H2O2 inh 98.2
O=C(N/C(=C\c1ccc(F)cc1)C(=O)N1CCOCC1)c1ccccc1	none
Cc1cc(NC(=O)NC(=O)c2ccccc2)no1	none
O=C(c1cc(S(=O)(=O)N2CCCCC2)ccc1F)N1CCCCC1	ALR H2O2 inh 83.4
Cc1ccc(-c2nc(CS(=O)CC(=O)NC3CCCCC3)c(C)o2)cc1 (stereo unspecified)	ALR H2O2 inh 99
CCC(c1nnnn1Cc1ccccc1)N1CCN(c2ccc(OC)cc2)CC1 (stereo unspecified)	ALR H2O2 inh 96
COc1ccccc1CN1CCC(n2nccc2NC(=O)CCc2ccccc2)CC1	none
O=C(CSc1ncccn1)NC1CCS(=O)(=O)C1 (stereo unspecified)	none
Cc1cccc(OCCC(=O)Nc2ccc(Cl)cc2F)c1	none
Cc1ccc2c(CN3CCN(S(=O)(=O)c4ccccc4C(F)(F)F)CC3)cc(=O)oc2c1C	none (no result: HIF act, AI-2 QS modul)
Nc1nc(-c2ccccn2)nc(N)c1Cc1ccc(Cl)cc1Cl	HIF act 15
Nc1ccc(C(=O)N/N=C\c2cc(N=Nc3cccc4ccccc34)ccc2O)cc1	HIF act 14
COC(=O)c1cc(S(=O)(=O)N(C)C2CCCCC2)c[nH]1	none (no result: AI-2 QS modul)
Cc1ccnc2nc(C(=O)OCC(=O)Nc3ccc([N+](=O)[O-])cc3Br)nn12	none (no result: ALR H2O2 inh, HIF act, AI-2 QS modul)
COc1cc(/C=C(\C#N)C(=O)NCc2cccs2)ccc1O	ALR H2O2 inh 99.5
ClCC1NCC(c2ccccc2Cl)c2c1[nH]c1ccccc21 (stereo unspecified)	ALR H2O2 inh 98
Cc1ccc(C)c(C(=O)C(C)OC(=O)CN2C(=O)NC3(CC(C)CC(C)(C)C3)C2=O)c1 (stereo unspecified)	none
CCC(C)[C@H](NC(=O)N1CC(=O)Nc2ccccc21)C(=O)Nc1nccs1 (stereo partly specified)	none
CC1CCN(CCCNC(=O)c2ccc(CSCc3cccc(Cl)c3)o2)CC1	ALR H2O2 inh 99
CCc1ccc(C(=O)/C=C/Nc2ccc(S(=O)(=O)Nc3onc(C)c3C)cc2)cc1	ALR H2O2 inh 97
C=CCn1c(NC(C)c2cc(Cl)ccc2O)nc2ccccc21 (stereo unspecified)	none
COc1cc(CNc2ccc3[nH]c(=O)[nH]c3c2)cc(Cl)c1OCC(=O)NC(C)(C)C	ALR H2O2 inh 98
N#CCNc1ccc([N+](=O)[O-])cc1C#N	none
O=C1ON=C(c2ccccc2)/C1=C/c1ccccc1	none (no result: ALR H2O2 inh)
CCCCOc1ccc(-c2c(C(=O)Nc3ccccc3)c(C)[nH]c(=S)c2C#N)cc1	none
O=C(OCc1ccc([N+](=O)[O-])cc1)c1cc(=O)c2ccccc2o1	none
c1ccc2c(c1)Nc1ccncc1S2	ALR H2O2 inh 96.3
Cc1ccc([N+](=O)[O-])cc1N/C=C1\CCCCC1=O	SUMO Mot1 rescue active
Cc1oc(-c2ccc(Cl)cc2)nc1CS(=O)CC(=O)NC1CCCCCC1 (stereo unspecified)	none
NC(=O)c1cc(S(=O)(=O)N2CCN(c3ccc([N+](=O)[O-])cc3)CC2)cs1	none
COc1ccc(C(=O)c2ccc(Cl)c([N+](=O)[O-])c2)cc1	ALR H2O2 inh 97
C=CCn1c(SCC(=O)Nc2nc(C)cs2)nnc1C(C)NC(=O)c1ccccc1Cl (stereo unspecified)	ALR H2O2 inh 94.3
CCc1nn2c(=O)cc(CSCC(=O)Nc3ccccc3F)nc2s1	ALR H2O2 inh 99 (no result: SUMO Mot1 rescue)
Cc1ccc(OCC(=O)NCCNC(=O)c2cnccn2)cc1C	none (no result: ALR H2O2 inh, SUMO Mot1 rescue)
S=C(Nc1ccccc1)N1CCC(Cc2ccccc2)CC1	none (no result: ALR H2O2 inh)
CCOC(=O)c1sc(SCC(=O)Nc2ccc(N(C)C)cc2)nc1N	none
Cc1ccc(C(=O)N2CCN(C(=O)C3CCCO3)CC2)cc1 (stereo unspecified)	none (no result: HIF act, AI-2 QS modul)
CN1C(=O)CSc2ccc(NC(=O)NCc3ccccc3)cc21	none
COc1cc(/C=C2/C(=O)ON=C2c2ccccc2)ccc1O	ALR H2O2 inh 95 (no result: HIF act)
CC(C)(C)CC(C)(C)NC(=O)/C=C/C(=O)O	none
C=CCOc1ccc(CNc2ccc3[nH]c(=O)[nH]c3c2)cc1OCC	ALR H2O2 inh 98
Cc1ccccc1CSCc1ccc(C(=O)NCCCN2CCOCC2)o1	ALR H2O2 inh 98 (no result: SUMO Mot1 rescue)
CCCCN1C(=O)c2ccc(C(=O)NC3(C)CCS(=O)(=O)C3)cc2C1=O (stereo unspecified)	none (no result: HIF act, AI-2 QS modul)
O=C(COC(=O)c1cc(Cl)ccc1O)NCCC1=CCCCC1	none
C/C(=N\NC(=O)C1CC1)c1ccccc1Br	none
COc1cc(/C=C(\C#N)C(=O)NCC2CCCO2)ccc1OCC(N)=O (stereo unspecified)	ALR H2O2 inh 94.6
CNC(=S)N(CCc1c(C)[nH]c2ccc(F)cc12)Cc1cccnc1	ALR H2O2 inh 97, SUMO Mot1 rescue 354
O=C(c1ccc(Cn2cc(Cl)c([N+](=O)[O-])n2)cc1)N1CCN(Cc2ccccc2)CC1	none
O=C(O)/C=C\C(=O)Nc1ccccc1C#Cc1ccc(Br)cc1	ALR H2O2 inh 98
CCC(=O)c1ccccc1OCCCCn1cncn1	none
COc1ccc(N/N=C(\C#N)C(=N)N2CCCCC2)cc1	ALR H2O2 inh 99

Compound activity: PubChem, Broad Institute
